Laboratory results as given in PubChem BioAssay AID743318 (Broad Institute, 2014).
Entries with a potency or affinity are not part of this list. Calls of active or inactive are those of the source.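 How the source made its calls: active means cytotoxic signal drop whose half-maximal concentration is at most twice the top valid dose; inconclusive means flat drop between 30% and 70%, or poor fit; inactive means the rest.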

Test: loss of A549 viability via ATP – cell-based, plate reader, dry powder, set 7, cytotoxicity control, dose response (AID 743318)
Conditions: CellTiter-Glo ATP luminescence, 72 h; series mostly up to 26 µM

SMILES	outcome
Cc1cccc(OCCn2c(=S)[nH]c3ccc(C(F)(F)F)cc32)c1	inactive
Cc1ccc(C(C)C)c(OCCn2c(=S)[nH]c3c(Cl)cccc32)c1	inactive
Cc1ccc(C)c(OCCn2c(=S)[nH]c3ccccc32)c1	inactive
Cc1ccc(C(C)C)c(OCCn2c(=S)[nH]c3ccc(Cl)cc32)c1	inactive
S=c1[nH]c2cc(Cl)ccc2n1CCOc1ccccc1	inactive
Cc1ccc2c(c1)[nH]c(=S)n2CCOc1ccccc1	inactive
Cc1ccccc1OCCn1c(=S)[nH]c2ccccc21	inactive
Cc1ccc(OCCn2c(=S)[nH]c3ccccc32)c(C(C)C)c1	inactive
COc1ccc(OCCn2c(=S)[nH]c3ccccc32)cc1	inactive
CC(C)(C)c1ccccc1OCCn1c(=S)[nH]c2ccccc21	inactive
Cc1ccc(C(C)C)c(OCCn2c(=S)[nH]c3ccccc32)c1	inactive
CC(C)c1ccccc1OCCn1c(=S)[nH]c2ccccc21	inactive
Cc1ccc(C(C)C)c(OCCn2c(=S)[nH]c3cccc(C)c32)c1	inactive
Cc1ccc(C(C)C)c(OCCn2c(=S)[nH]c3c(F)cccc32)c1	inactive
Cc1ccc(OCCn2cnc3ccccc32)cc1	inactive
Fc1ccccc1OCCn1c(=S)[nH]c2ccccc21	inactive
Cc1ccc(OCCn2c(=S)[nH]c3ccccc32)cc1	inactive
Cc1cccc(OCCn2c(=S)[nH]c3cc(F)ccc32)c1	inactive
Cc1ccc(OCCn2c(SCCO)nc3ccccc32)c(C(C)C)c1	inactive
Cc1cccc2[nH]c(=S)n(CCOc3ccccc3)c12	inactive
S=c1[nH]c2ccccc2n1CCOc1ccc(Cl)cc1	inactive
S=c1[nH]c2ccccc2n1CCOc1ccccc1Cl	inactive
O=c1[nH]c2ccccc2n1CCOc1ccccc1	inactive
CC(C)(C)c1ccc(OCCn2cnc3ccccc32)cc1	inactive
Cc1ccc(OCCn2cnc3ccccc32)c(C(C)C)c1	inactive
